Results taken from the supplement of paper PMC10849652.
About 7,900 targets were measured; listed, in parts, are those with a hit and a random draw of the rest. About 0.6% of all pairs of compound and target were hits.

Legend:
Assay in all cases: log2 fold change, soluble protein after heating vs DMSO (PISA); higher = thermal stabilisation; K562 cells, 10 uM, 30 min; active = over 0.2 and 3.5 SD of the protein, either way, in both replicates (recomputed)
bafetinib = compound: Cc1ccc(NC(=O)c2ccc(CN3CC[C@H](N(C)C)C3)c(C(F)(F)F)c2)cc1Nc1nccc(-c2cncnc2)n1 [bafetinib]
Method in brief: (§1)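 Values are thermal stability changes relative to control samples and are taken from duplicates. They are stated as log2 fold changes. Before quantification by TMTpro 16plex LC-MS/MS with equalised channel sums, K562 cells at 2×10^6 cells/mL were treated with 10 μM compound for 30 min, heated in aliquots for 3 min across 48°C-58°C, pooled, extracted in PBS with 0.5% NP-40 at 4°C, and centrifuged at 21,000xg for 90 min to give the soluble supernatant.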

[1] = compound: Cc1cccc(CC(=O)N2CCc3c2ccc(-c2cn(C)c4ncnc(N)c24)c3F)n1
Method in brief: as §1

nilotinib = compound: Cc1cn(-c2cc(NC(=O)c3ccc(C)c(Nc4nccc(-c5cccnc5)n4)c3)cc(C(F)(F)F)c2)cn1 [nilotinib]
Method in brief: as §1

[2] = compound: Cc1nc(Nc2n[nH]c3c2CN(C(=O)N[C@H](CN(C)C)c2ccccc2)C3(C)C)c2sccc2n1
Method in brief: as §1

dasatinib = compound: Cc1nc(Nc2ncc(C(=O)Nc3c(C)cccc3Cl)s2)cc(N2CCN(CCO)CC2)n1 [dasatinib]
Method in brief: as §1

[3] = compound: Cc1ncc(-c2ccnc(Nc3ccc(S(C)(=O)=O)cc3)n2)n1C(C)C
Method in brief: as §1

[4] = compound: Cn1cc(-c2ccc3c(c2)CCN3C(=O)Cc2cccc(C(F)(F)F)c2)c2c(N)ncnc21
Method in brief: as §1

[5] = compound: Cn1cc(-c2ccc3nnc(C(F)(F)c4ccc5ncccc5c4)n3n2)cn1
Method in brief: as §1

tipifarnib = compound: Cn1cncc1[C@@](N)(c1ccc(Cl)cc1)c1ccc2c(c1)c(-c1cccc(Cl)c1)cc(=O)n2C [tipifarnib]
Method in brief: as §1

mubritinib = compound: FC(F)(F)c1ccc(/C=C/c2nc(COc3ccc(CCCCn4ccnn4)cc3)co2)cc1 [mubritinib]
Method in brief: as §1

Measured: log2 fold change

MYH10 isoform 3 (UniProt P35580)
inactive: bafetinib -0.046 | [1] 0.033 | nilotinib -0.049 | [2] -0.001 | dasatinib -0.057 | [3] 0.004 | [4] 0.056 | [5] 0.011 | tipifarnib -0.083 | mubritinib 0.059

NDUFB7 (UniProt P17568)
inactive: bafetinib 0 | [1] 0.164 | nilotinib -0.029 | [2] 0.057 | dasatinib 0.022 | [3] -0.053 | [4] 0.043 | [5] 0.01 | tipifarnib -0.029 | mubritinib -0.007

MPP1 (UniProt Q00013)
Sequence of UniProt Q00013 (Q00013 whole entry, looked up): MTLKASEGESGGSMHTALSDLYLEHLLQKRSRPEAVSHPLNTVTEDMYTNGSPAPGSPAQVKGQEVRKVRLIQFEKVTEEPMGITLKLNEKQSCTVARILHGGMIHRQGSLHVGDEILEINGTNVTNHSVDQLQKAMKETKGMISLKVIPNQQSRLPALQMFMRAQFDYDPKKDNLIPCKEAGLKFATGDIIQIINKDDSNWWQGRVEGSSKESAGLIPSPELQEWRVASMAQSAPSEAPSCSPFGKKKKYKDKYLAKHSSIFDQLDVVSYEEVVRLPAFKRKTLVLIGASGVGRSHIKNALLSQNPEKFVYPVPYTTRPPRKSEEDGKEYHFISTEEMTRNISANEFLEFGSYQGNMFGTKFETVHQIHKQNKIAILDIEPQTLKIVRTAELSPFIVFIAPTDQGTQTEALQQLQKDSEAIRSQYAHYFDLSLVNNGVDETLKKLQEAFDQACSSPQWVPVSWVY
inactive: bafetinib 0.043 | [1] 0.035 | nilotinib 0.073 | [2] -0.179 | dasatinib -0.086 | [3] -0.019 | [4] 0.047 | [5] -0.023 | tipifarnib -0.04 | mubritinib 0.034

OGFR (UniProt Q9NZT2)
Sequence of UniProt Q9NZT2 (Q9NZT2 whole entry, looked up): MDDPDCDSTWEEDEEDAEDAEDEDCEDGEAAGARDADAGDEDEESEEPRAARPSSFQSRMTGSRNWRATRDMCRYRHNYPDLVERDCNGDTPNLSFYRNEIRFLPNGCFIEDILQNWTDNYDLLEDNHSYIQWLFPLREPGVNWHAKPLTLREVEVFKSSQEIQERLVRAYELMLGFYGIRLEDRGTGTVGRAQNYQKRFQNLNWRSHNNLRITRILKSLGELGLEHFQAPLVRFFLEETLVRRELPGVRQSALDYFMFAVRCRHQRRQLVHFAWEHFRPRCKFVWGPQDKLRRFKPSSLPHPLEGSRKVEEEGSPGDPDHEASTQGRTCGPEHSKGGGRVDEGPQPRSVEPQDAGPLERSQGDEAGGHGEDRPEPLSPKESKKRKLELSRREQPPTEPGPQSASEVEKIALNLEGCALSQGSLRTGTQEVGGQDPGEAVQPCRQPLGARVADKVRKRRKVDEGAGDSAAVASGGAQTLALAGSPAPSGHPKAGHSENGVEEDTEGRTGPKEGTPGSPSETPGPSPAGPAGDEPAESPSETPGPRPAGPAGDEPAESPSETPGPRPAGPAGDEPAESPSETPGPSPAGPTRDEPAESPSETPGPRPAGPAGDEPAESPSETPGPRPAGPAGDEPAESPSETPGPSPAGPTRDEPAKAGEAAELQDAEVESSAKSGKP
active: mubritinib 0.328
inactive: bafetinib -0.041 | [1] 0.114 | nilotinib -0.024 | [2] -0.093 | dasatinib -0.114 | [3] -0.008 | [4] 0.036 | [5] -0.002 | tipifarnib 0.025

OPA1 isoform 2 (UniProt O60313)
Sequence of UniProt O60313 (O60313 whole entry, looked up): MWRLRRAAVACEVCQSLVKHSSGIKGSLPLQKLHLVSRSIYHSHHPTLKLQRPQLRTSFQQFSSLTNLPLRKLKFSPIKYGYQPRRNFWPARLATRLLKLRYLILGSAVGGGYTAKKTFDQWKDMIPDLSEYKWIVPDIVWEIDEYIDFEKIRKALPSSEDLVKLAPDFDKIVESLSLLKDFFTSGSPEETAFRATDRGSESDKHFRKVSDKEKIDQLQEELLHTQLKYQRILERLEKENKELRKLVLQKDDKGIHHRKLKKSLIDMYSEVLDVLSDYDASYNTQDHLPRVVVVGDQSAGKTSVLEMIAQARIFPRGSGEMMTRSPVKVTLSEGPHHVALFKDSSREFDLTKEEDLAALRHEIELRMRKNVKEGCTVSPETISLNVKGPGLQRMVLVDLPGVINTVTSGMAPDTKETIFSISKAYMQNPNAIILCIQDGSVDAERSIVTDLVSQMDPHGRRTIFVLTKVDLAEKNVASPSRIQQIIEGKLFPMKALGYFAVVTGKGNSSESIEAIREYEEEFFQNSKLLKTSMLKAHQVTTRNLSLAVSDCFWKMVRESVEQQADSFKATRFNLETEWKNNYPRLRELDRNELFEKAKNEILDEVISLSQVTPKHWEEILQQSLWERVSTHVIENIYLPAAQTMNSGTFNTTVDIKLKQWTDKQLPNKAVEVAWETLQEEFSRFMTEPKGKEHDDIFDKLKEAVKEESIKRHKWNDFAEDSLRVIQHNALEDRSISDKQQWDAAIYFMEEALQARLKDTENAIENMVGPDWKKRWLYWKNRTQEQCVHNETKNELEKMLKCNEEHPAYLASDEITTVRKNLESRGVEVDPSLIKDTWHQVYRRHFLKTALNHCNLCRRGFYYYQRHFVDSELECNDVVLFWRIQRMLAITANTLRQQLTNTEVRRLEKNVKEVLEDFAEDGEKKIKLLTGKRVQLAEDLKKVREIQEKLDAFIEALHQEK
inactive: bafetinib -0.022 | [1] 0.069 | nilotinib -0.039 | [2] -0.025 | dasatinib -0.169 | [3] -0.004 | [4] 0.054 | [5] -0.031 | tipifarnib -0.12 | mubritinib 0.062

NCAPH (UniProt Q15003)
inactive: bafetinib 0.015 | [1] 0.022 | nilotinib -0.055 | [2] -0.049 | dasatinib -0.121 | [3] 0.041 | [4] -0.057 | [5] 0.019 | tipifarnib -0.102 | mubritinib 0.019

NARS2 (UniProt Q96I59)
inactive: bafetinib -0.108 | [1] 0.034 | nilotinib -0.063 | [2] 0.069 | dasatinib -0.05 | [3] 0.005 | [4] 0.084 | [5] 0.047 | tipifarnib -0.004 | mubritinib -0.009

NSMCE4A (UniProt Q9NXX6)
inactive: bafetinib -0.145 | [1] -0.144 | nilotinib 0.189 | [2] -0.254 | dasatinib -0.051 | [3] 0.03 | [4] 0.025 | [5] -0.131 | tipifarnib 0.026
active: mubritinib 0.552

NDUFA12 (UniProt Q9UI09)
inactive: bafetinib 0 | [1] 0.089 | nilotinib -0.158 | [2] -0.031 | dasatinib -0.107 | [3] 0.029 | [4] 0.109 | [5] 0.062 | tipifarnib -0.007
active: mubritinib 0.326

NGLY1 (UniProt Q96IV0)
inactive: bafetinib 0.039 | [1] 0.055 | nilotinib -0.068 | [2] -0.038 | dasatinib -0.064 | [3] 0.021 | [4] -0.009 | [5] -0.034 | tipifarnib -0.067 | mubritinib -0.062

NDUFB8 (UniProt O95169)
inactive: bafetinib -0.029 | [1] -0.002 | nilotinib 0.015 | [2] 0.027 | dasatinib 0.056 | [3] -0.04 | [4] -0.08 | [5] 0.154 | tipifarnib 0.071 | mubritinib 0.027

MT-ATP6 (UniProt P00846)
inactive: bafetinib 0.162 | [1] 0.086 | nilotinib 0.006 | [2] 0.005 | dasatinib -0.101 | [3] -0.043 | [4] -0.024 | [5] 0.11 | tipifarnib 0.231 | mubritinib 0.028

NUP85 (UniProt Q9BW27)
inactive: bafetinib -0.088 | [1] 0.02 | nilotinib -0.027 | [2] -0.115 | dasatinib -0.068 | [3] -0.013 | [4] -0.009 | [5] -0.002 | tipifarnib -0.031 | mubritinib 0.026

MRPL34 (UniProt Q9BQ48)
inactive: bafetinib 0.176 | [1] 0.035 | nilotinib -0.083 | [2] 0.248 | dasatinib 0.065 | [3] -0.064 | [4] -0.142 | [5] -0.048 | tipifarnib 0.058 | mubritinib 0.032

NDUFAF6 (UniProt Q330K2)
Sequence of UniProt Q330K2 (Q330K2 whole entry, looked up): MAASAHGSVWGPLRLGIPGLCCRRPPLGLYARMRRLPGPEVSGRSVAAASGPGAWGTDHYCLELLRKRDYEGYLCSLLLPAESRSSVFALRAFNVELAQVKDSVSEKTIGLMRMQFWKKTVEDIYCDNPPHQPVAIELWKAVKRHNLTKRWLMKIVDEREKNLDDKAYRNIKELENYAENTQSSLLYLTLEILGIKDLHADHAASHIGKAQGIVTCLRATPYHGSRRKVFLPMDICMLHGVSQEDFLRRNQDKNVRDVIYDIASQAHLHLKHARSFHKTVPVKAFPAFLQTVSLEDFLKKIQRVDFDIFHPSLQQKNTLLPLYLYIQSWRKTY
inactive: bafetinib -0.178 | [1] 0.014 | nilotinib 0.01 | [2] -0.096 | dasatinib -0.064 | [3] 0.017 | [4] 0.01 | [5] 0 | tipifarnib -0.11 | mubritinib 0.028

NCBP2AS2 (UniProt Q69YL0)
Sequence of UniProt Q69YL0 (Q69YL0 whole entry, looked up): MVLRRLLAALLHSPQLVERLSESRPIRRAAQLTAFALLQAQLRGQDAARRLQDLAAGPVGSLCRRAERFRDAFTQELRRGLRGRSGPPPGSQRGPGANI
inactive: [1] -0.018 | nilotinib 0 | [2] 0.045 | dasatinib -0.021 | [3] 0.031 | [4] 0.002 | [5] 0.021 | tipifarnib -0.001 | mubritinib 0.006
active: bafetinib -0.504

MON1B (UniProt Q7L1V2)
inactive: bafetinib -0.071 | [1] 0.004 | nilotinib 0.025 | [2] 0.015 | dasatinib -0.099 | [3] -0.048 | [4] 0.038 | [5] 0.012 | tipifarnib -0.011 | mubritinib 0.065

NCAPG (UniProt Q9BPX3)
Sequence of UniProt Q9BPX3 (Q9BPX3 whole entry, looked up): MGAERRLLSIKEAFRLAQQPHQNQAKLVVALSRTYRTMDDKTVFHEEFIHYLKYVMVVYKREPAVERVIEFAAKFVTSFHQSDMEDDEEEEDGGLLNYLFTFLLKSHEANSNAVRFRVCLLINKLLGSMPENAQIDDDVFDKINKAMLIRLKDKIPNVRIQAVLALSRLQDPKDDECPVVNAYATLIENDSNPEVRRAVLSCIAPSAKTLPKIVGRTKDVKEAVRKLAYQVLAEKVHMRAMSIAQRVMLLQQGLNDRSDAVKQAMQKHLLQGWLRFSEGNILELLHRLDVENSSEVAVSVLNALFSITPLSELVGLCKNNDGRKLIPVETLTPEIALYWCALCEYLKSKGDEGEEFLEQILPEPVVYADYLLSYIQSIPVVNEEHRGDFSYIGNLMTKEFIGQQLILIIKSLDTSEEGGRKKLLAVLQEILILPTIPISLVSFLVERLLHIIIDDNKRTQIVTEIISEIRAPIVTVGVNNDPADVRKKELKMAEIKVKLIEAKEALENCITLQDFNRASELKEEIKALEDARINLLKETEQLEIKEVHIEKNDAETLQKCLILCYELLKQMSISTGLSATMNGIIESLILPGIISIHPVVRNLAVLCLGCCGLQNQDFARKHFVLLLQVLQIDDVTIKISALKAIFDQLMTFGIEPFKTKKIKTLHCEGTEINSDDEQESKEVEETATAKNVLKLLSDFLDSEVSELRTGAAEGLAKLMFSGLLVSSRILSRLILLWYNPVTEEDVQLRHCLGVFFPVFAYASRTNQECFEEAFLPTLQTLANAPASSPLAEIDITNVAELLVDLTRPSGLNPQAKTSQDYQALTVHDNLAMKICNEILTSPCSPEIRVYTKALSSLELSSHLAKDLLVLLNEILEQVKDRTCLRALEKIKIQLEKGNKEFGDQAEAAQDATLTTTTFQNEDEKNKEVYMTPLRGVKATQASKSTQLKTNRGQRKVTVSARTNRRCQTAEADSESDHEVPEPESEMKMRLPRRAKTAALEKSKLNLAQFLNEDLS
inactive: bafetinib 0.076 | [1] 0.06 | nilotinib -0.032 | [2] -0.07 | dasatinib -0.085 | [3] 0.065 | [4] -0.016 | [5] 0.012 | tipifarnib -0.142 | mubritinib -0.003

NUDCD2 (UniProt Q8WVJ2)
inactive: bafetinib 0.017 | [1] 0.033 | nilotinib -0.119 | [2] -0.216 | dasatinib -0.171 | [3] -0.026 | [4] 0.02 | [5] 0.066 | tipifarnib -0.1 | mubritinib 0.077

NOP53 (UniProt Q9NZM5)
inactive: bafetinib 0.189 | [1] 0.059 | nilotinib 0.039 | [2] 0.217 | dasatinib 0.147 | [3] 0.027 | [4] -0.339 | [5] -0.178 | tipifarnib 0.161 | mubritinib -0.202

MYL12B (UniProt O14950)
inactive: bafetinib -0.049 | [1] 0.042 | nilotinib 0.031 | [2] 0.001 | dasatinib 0.001 | [3] -0.002 | [4] 0.117 | [5] -0.046 | tipifarnib -0.038 | mubritinib 0.064

NMT2 (UniProt O60551)
inactive: bafetinib 0.021 | [1] 0.047 | nilotinib 0.018 | [2] 0.083 | dasatinib -0.088 | [3] -0.031 | [4] -0.003 | [5] 0.03 | tipifarnib -0.015 | mubritinib 0.041

MRPS10 (UniProt P82664)
inactive: bafetinib 0.057 | [1] 0.119 | nilotinib -0.097 | [2] 0.006 | dasatinib -0.005 | [3] -0.046 | [4] 0.002 | [5] -0.096 | tipifarnib -0.104 | mubritinib 0.1

NDUFA6 (UniProt P56556)
Sequence of UniProt P56556 (P56556 whole entry, looked up): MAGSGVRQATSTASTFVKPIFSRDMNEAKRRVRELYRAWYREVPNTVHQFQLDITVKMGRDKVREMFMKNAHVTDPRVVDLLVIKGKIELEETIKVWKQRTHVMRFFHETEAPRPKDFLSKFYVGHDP
inactive: bafetinib 0.128 | [1] 0.301 | nilotinib -0.151 | [2] 0.021 | dasatinib -0.088 | [3] 0.027 | [4] 0.089 | [5] 0.081 | tipifarnib -0.173 | mubritinib 0.184

NPC1 (UniProt O15118)
Sequence of UniProt O15118 (O15118 whole entry, looked up): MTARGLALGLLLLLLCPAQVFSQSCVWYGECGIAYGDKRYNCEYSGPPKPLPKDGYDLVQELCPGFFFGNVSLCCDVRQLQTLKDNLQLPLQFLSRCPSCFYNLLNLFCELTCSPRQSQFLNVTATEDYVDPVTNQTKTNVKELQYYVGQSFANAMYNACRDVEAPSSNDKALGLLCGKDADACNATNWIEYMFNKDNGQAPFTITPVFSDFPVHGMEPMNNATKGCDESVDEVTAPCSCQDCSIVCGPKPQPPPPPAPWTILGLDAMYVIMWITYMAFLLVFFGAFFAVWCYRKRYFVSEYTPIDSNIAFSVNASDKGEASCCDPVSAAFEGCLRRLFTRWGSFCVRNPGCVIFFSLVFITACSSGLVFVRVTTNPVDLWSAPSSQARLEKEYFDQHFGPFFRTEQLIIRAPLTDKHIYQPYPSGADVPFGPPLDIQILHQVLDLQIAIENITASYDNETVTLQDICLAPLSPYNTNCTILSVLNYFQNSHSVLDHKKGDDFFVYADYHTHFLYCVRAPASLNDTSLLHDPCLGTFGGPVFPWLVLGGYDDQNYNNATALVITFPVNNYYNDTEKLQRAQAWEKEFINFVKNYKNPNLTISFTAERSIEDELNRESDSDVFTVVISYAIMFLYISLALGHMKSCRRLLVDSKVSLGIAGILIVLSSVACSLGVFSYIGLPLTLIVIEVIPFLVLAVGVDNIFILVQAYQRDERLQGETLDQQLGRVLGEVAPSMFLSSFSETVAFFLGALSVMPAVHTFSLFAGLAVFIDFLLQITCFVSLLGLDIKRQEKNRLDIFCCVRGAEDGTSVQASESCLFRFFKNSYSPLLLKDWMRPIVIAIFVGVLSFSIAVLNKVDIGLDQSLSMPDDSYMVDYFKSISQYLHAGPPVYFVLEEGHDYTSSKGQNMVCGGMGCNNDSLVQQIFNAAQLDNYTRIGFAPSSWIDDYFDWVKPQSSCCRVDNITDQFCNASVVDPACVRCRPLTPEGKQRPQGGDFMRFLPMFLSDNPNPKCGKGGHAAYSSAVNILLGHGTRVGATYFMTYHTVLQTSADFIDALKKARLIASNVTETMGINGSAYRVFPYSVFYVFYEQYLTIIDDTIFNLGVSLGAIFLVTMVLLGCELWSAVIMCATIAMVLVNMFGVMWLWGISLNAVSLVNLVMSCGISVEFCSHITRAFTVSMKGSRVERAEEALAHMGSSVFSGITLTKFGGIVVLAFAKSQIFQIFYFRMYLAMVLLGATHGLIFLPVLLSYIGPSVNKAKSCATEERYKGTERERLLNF
active: bafetinib -0.211
inactive: [1] -0.02 | nilotinib 0.024 | [2] -0.017 | dasatinib -0.001 | [3] 0.05 | [4] 0.004 | [5] 0.012 | tipifarnib 0.038 | mubritinib -0.027

MRPS22 (UniProt P82650)
inactive: bafetinib 0.233 | [1] 0.137 | nilotinib -0.21 | [2] 0.044 | dasatinib -0.024 | [3] 0.012 | [4] 0.003 | [5] 0.017 | tipifarnib -0.11 | mubritinib 0.15

NUCKS1 (UniProt Q9H1E3)
inactive: bafetinib -0.114 | [1] -0.128 | nilotinib -0.028 | [2] -0.13 | dasatinib 0.037 | [3] 0.169 | [4] 0.005 | [5] 0.055 | tipifarnib 0.059 | mubritinib 0.034
